Mito fusion yeast = qHTS Assay for Small Molecule Inhibitors of Mitochondrial Division or Activators of Mitochondrial Fusion; hit rate 0.23% among 320,000; S. cerevisiae fusion-defective mutant growth rescue, CellTiterGlo 48 h; AID 485298, 2010; Potency, µM (highest dose often 46.1 µM), inactives show top-dose growth rescue (activation), most hits filed as activators; note: % of control where 0% means no effect; nearly all actives have a fitted effect of over 45% in size
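Read-out: ATP-based luminescence (CellTiterGlo, 10 min ambient) reporting growth of fusion-defective ts yeast after 48 hours at 37C on glycerol/ethanol YPEG medium in the presence of compound.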
A-T KAP1 phos = qHTS Assay for Identifying a Potential Treatment of Ataxia-Telangiectasia; F2112 A-T fibroblasts, KAP-1 phosphorylation AlphaLISA; neocarzinostatin DNA damage 30 min before lysis; Potency, µM (doses to about 57.5 µM), for the others: at the top dose activation, hits mostly activators; hit rate 0.19% among 320,000; note: % of control where 0% means no effect; nearly all actives have a fitted effect of over 45% in size
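ATM-like activity read as KAP-1 phosphorylation via AlphaLISA donor/acceptor antibody pairs after lysis and 6 hr at 25C. Cells were ATM-null patient fibroblasts (F2112, hTERT), dosed 60 min, then exposed to the DSB inducer NCS for 30 min.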
Abeta yeast res = qHTS for compounds that reverse cellular toxicity of Amyloid beta (A-beta) peptide in yeast: Primary Screen; yeast expressing A-beta42, growth rescue, OD600, 48 h; response scale: 0% DMSO, 100% iron-clioquinol control; hit rate 0.063% among 410,000; Potency, µM (highest dose often 46.1 µM), actives largely listed as activators; note: nearly all actives have a fitted effect of over 55% in size
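Yeast A-beta toxicity model in growth medium with pinned compounds, 48 h at 30 C; growth read as absorbance at 600 nm. Normalized to FeCl3/clioquinol equimolar mix (positive) and DMSO (negative).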
aSyn rescue = qHTS of alpha-syn Inhibitors; Yeast expressing alpha-synuclein, growth rescue, BacTiter-Glo, 24 h; Potency, µM (titrated, usually from 46.1 µM), for inactives: at the highest dose growth rescue (activation), hits mostly activators; AID 652106, 2013; hit rate 0.14% among 370,000; note: % of control where 0% means no effect; nearly all actives have a fitted effect of over 65% in size
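Screening used galactose-induced yeast with toxic alpha-synuclein levels, exposed to compound for 24 hr at 30 deg C. Cell growth, read with BacTiter-Glo luminescence, gave the measured signal.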
TDP43 rescue = qHTS of TDP-43 Inhibitors; hit rate 1.8% among 410,000; AID 652104, 2013; TDP-43 expressing yeast growth rescue, BacTiter-Glo, 24 h; Potency, µM (top dose mostly 46.1 µM), for inactives: at the top dose growth rescue (activation), actives largely listed as activators; note: % of control where 0% means no effect; nearly all actives have a fitted effect of over 50% in size
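Yeast cells expressing TDP-43 under galactose induction are exposed to compounds for 24 hr at 30 deg C. BacTiter-Glo luminescence measures growth, so protective compounds score as activators.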
Glioma ERSR ind = qHTS for Inducers of the Endoplasmic Reticulum Stress Response (ERSR) in Human Glioma: qHTS | U87-MG GRP78 promoter luciferase reporter, 16 h | Potency, µM, for the others: at the top dose activation, usual class: activators | hit rate 0.02% among 420,000 | AID 602332, 2012; note: series mostly up to about 76 µM; % of control where 0% means no effect; nearly all actives have a fitted effect of over 35% in size
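ERSR induction read as luciferase luminescence (Bright-Glo, 10 min at room temperature) in stably transfected human U87-MG glioma cells exposed to compounds for 16 h, using GRP78 as sensor.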
* hit, by the source's call; i = inactive; ? = inconclusive; · = not tested or not shown; ! = not active in a repeat. The list is not random: actives were taken first. Their share in the collection is about 2.1%. Calls come from the whole dose curve; as a rule, active = well fitted curve in the direction sought with a large enough effect; inconclusive = small, poorly fitted or top-dose-only effect, or another doubt; inactive = no such curve, though single readings can be large; an effect the other way counts as inactive or inconclusive. Potency is the fitted concentration of half-maximal effect.

SMILES | Mito fusion yeast | A-T KAP1 phos | Abeta yeast res | aSyn rescue | TDP43 rescue | Glioma ERSR ind
CC(=O)Oc1c2c(c(CC=C(C)C)c3c1C(=O)C1=CC4CC5C(C)(C)OC(C/C=C(\C)C(=O)O)(C4=O)[C@]15O3)OC(C)(CCC=C(C)C)C=C2 (stereo partly specified) | · | · | · | · | · | -11.4%
Nc1ccc(C2(c3ccc(N)cc3)c3ccccc3-c3ccccc32)cc1 | 25.1µM* | -12.9% | i | 1.0% | -1.7% | -4.3%
Cc1c(C(c2ccccc2Cl)c2c(O)c3ccccc3oc2=O)c(=O)n(-c2ccccc2)n1C (stereo unspecified) | -26.7% | -10.1% | i | 10.6% | 7.94µM* | -2.4%
Nc1ccccc1 | · | · | · | · | · | -2.1%
O=C(N/N=C/c1c(O)n(-c2ccccc2)c(=S)[nH]c1=O)c1ccccc1 | 2.6% | 7.6% | i | -6.7% | 5.8% | -5.3%
CCC(C)(C)n1nnnc1C(c1cccs1)N1CC=C(c2ccc(F)cc2)CC1 (stereo unspecified) | 10µM* | 2.8% | i | -19.1% | -17.9% | 0.0%
CC(=O)N1CCN(c2ccc(OC[C@H]3CO[C@](Cn4ccnc4)(c4ccc(Cl)cc4Cl)O3)cc2)CC1 | 0.411µM*! | -7.5% | i | 5.17µM*! | ? | -6.9%
COc1ccc(C(c2c(O)c3ccccc3oc2=O)c2c(C)n(C)n(-c3ccccc3)c2=O)cc1 (stereo unspecified) | -8.1% | 13.0% | i | -0.6% | 22.4µM*! | -1.7%
COc1ccc2c(c[n+](C)c3c4cc5c(cc4ccc23)OCO5)c1OC | 5.8µM* | · | · | -9.5% | · | -14.6%
Oc1c(C(Nc2cccnc2)c2ccccc2F)ccc2cccnc12 (stereo unspecified) | · | · | · | ? | · | -4.3%
C=C(C)C1CCC(C)=CC1c1c(OC)cc(C)cc1OC (stereo unspecified) | · | · | · | · | · | -8.6%
COCCNC(=O)c1c(NC(=O)c2ccc(Br)o2)n(Cc2ccccc2)c2nc3ccccc3nc12 | 7.08µM* | 11.1% | i | -5.9% | 23.1% | -2.3%
CN1CCN(c2ccc([N+](=O)[O-])c3no[n+]([O-])c23)CC1 | -57.5% | 15.8µM* | i | -8.1% | 4.2% | -14.1%
Cc1c(C(c2ccc(F)cc2)c2c(O)c3ccccc3oc2=O)c(=O)n(-c2ccccc2)n1C (stereo unspecified) | 4.9% | 3.9% | ? | 3.9% | ? | -0.1%
O=[N+]([O-])c1ccc(N(CCO)CCO)c2c1no[n+]2[O-] | · | · | i | -19.7% | -1.6% | -10.6%
COc1cc2c(ccc3c4cc(OC)c(OC)cc4c[n+](C)c23)cc1O | · | · | i | 6.8% | 11.2µM* | -0.9%
CC(=O)N1CCN(c2ccc(OC[C@@H]3CO[C@@](Cn4ccnc4)(c4ccc(Cl)cc4Cl)O3)cc2)CC1 | · | · | · | 3.16µM* | · | -2.5%
O=C1C(Cl)=C(N2CCCCCC2)C(=O)N1c1ccccc1 | 29.6% | 0.4% | i | 1.8% | 11.2µM* | -2.7%
CC(C)c1ccc(-n2c(O)c(C=NC(CCS(C)=O)C(=O)O)c(=O)[nH]c2=S)cc1 (stereo unspecified) | -2.9% | 7.94µM* | i | 0.4% | 5.0% | 5.5%
Fc1ccc(C2=CCN(C(c3cccs3)c3nnnn3CCc3ccccc3)CC2)cc1 (stereo unspecified) | ? | 2.4% | i | 13.1% | 14.0% | -0.6%
COc1cc(C(c2c(O)c3ccccc3oc2=O)c2c(C)n(C)n(-c3ccccc3)c2=O)ccc1OCC(=O)O (stereo unspecified) | · | · | i | · | -0.4% | -4.2%
[Hg+][c]1ccccc1 | · | · | · | -79.5% | · | -11.6%
CCCCC/C=C\C/C=C\C/C=C\C/C=C\CCCC(=O)NCc1ccoc1 | · | · | · | · | · | -3.2%
CC(C)CN(CC(C)C)C(=O)C1C2c3ccccc3C(c3ccccc32)C1C(=O)O (stereo unspecified) | -3.7% | -5.3% | i | -9.3% | 11.2µM* | -2.3%
Oc1ccc2c3c1OC1C(O)C=CC4[C@@H](C2)NCC[C@]314 (stereo partly specified) | · | · | · | · | · | -0.6%
C#C[C@]1(OC(=O)CCCCCC)CC[C@H]2C3CCC4=CC(=O)CC[C@@H]4[C@H]3CC[C@@]21C (stereo partly specified) | · | · | · | · | · | -4.2%

High-throughput results as filed in PubChem.
